Assay results from the supplement of paper PMC10849652.
Of roughly 8,800 targets only a part is listed; those with a hit were picked by preference. About 0.5% of all pairs of compound and target were hits.

Key:
Experiment in all cases: log2 fold change, soluble protein after heating vs DMSO (PISA); higher = thermal stabilisation; K562 lysate, 10 uM; active = over 0.2 and 3.5 SD of the protein, either way, in both replicates (recomputed)
vemurafenib = compound: CCCS(=O)(=O)Nc1ccc(F)c(C(=O)c2c[nH]c3ncc(-c4ccc(Cl)cc4)cc23)c1F [vemurafenib]
Method in brief: (§1)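 Quantification was by TMTpro 16plex LC-MS/MS with equalised channel sums, applied to the supernatant after 21,000xg for 90 min. Samples were crude K562 extract at 1 mg/mL protein in PBS pH 7.4 with 1 mM MgCl2, treated with 10 μM compound for 30 min, heated for 3 min across 48°C-58°C, pooled and brought to 0.5% NP-40 at 4°C. Values are log-two fold changes in thermal stability relative to solvent controls, from duplicates.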

[1] = compound: CCCS(=O)(=O)Nc1ccc(F)c(C(=O)c2c[nH]c3ncc(Cl)cc23)c1F
Method in brief: as §1

barasertib = compound: CCN(CCCOc1ccc2c(Nc3cc(CC(=O)Nc4cccc(F)c4)[nH]n3)ncnc2c1)CCOP(=O)(O)O [barasertib]
Method in brief: as §1

[2] = compound: CC[C@@H]1C(=O)N(C)c2cnc(Nc3ccc(C(=O)NC4CCN(C)CC4)cc3OC)nc2N1C1CCCC1
Method in brief: as §1

volasertib = compound: CC[C@@H]1C(=O)N(C)c2cnc(Nc3ccc(C(=O)N[C@H]4CC[C@H](N5CCN(CC6CC6)CC5)CC4)cc3OC)nc2N1C(C)C [volasertib]
Method in brief: as §1

[3] = compound: CCn1c(C(=O)N(C2CC2)C2CC2)cc2c3c(ncn3C)c(Nc3cc(C)n(C)n3)nc21
Method in brief: as §1

saracatinib = compound: CN1CCN(CCOc2cc(OC3CCOCC3)c3c(Nc4c(Cl)ccc5c4OCO5)ncnc3c2)CC1 [saracatinib]
Method in brief: as §1

[4] = compound: CCn1cc(-c2ccnc3[nH]c(-c4cccc(CN(C)C)c4)cc23)c(-c2ccc(NC(=O)N(C)C)cc2)n1
Method in brief: as §1

[5] = compound: CN1CCC(CNc2ccc3ncc(-c4cccc(OC(F)(F)F)c4)n3n2)CC1
Method in brief: as §1

sotrastaurin = compound: CN1CCN(c2nc(C3=C(c4c[nH]c5ccccc45)C(=O)NC3=O)c3ccccc3n2)CC1 [sotrastaurin]
Method in brief: as §1

Sequence of UniProt P21359 (P21359 whole entry, looked up): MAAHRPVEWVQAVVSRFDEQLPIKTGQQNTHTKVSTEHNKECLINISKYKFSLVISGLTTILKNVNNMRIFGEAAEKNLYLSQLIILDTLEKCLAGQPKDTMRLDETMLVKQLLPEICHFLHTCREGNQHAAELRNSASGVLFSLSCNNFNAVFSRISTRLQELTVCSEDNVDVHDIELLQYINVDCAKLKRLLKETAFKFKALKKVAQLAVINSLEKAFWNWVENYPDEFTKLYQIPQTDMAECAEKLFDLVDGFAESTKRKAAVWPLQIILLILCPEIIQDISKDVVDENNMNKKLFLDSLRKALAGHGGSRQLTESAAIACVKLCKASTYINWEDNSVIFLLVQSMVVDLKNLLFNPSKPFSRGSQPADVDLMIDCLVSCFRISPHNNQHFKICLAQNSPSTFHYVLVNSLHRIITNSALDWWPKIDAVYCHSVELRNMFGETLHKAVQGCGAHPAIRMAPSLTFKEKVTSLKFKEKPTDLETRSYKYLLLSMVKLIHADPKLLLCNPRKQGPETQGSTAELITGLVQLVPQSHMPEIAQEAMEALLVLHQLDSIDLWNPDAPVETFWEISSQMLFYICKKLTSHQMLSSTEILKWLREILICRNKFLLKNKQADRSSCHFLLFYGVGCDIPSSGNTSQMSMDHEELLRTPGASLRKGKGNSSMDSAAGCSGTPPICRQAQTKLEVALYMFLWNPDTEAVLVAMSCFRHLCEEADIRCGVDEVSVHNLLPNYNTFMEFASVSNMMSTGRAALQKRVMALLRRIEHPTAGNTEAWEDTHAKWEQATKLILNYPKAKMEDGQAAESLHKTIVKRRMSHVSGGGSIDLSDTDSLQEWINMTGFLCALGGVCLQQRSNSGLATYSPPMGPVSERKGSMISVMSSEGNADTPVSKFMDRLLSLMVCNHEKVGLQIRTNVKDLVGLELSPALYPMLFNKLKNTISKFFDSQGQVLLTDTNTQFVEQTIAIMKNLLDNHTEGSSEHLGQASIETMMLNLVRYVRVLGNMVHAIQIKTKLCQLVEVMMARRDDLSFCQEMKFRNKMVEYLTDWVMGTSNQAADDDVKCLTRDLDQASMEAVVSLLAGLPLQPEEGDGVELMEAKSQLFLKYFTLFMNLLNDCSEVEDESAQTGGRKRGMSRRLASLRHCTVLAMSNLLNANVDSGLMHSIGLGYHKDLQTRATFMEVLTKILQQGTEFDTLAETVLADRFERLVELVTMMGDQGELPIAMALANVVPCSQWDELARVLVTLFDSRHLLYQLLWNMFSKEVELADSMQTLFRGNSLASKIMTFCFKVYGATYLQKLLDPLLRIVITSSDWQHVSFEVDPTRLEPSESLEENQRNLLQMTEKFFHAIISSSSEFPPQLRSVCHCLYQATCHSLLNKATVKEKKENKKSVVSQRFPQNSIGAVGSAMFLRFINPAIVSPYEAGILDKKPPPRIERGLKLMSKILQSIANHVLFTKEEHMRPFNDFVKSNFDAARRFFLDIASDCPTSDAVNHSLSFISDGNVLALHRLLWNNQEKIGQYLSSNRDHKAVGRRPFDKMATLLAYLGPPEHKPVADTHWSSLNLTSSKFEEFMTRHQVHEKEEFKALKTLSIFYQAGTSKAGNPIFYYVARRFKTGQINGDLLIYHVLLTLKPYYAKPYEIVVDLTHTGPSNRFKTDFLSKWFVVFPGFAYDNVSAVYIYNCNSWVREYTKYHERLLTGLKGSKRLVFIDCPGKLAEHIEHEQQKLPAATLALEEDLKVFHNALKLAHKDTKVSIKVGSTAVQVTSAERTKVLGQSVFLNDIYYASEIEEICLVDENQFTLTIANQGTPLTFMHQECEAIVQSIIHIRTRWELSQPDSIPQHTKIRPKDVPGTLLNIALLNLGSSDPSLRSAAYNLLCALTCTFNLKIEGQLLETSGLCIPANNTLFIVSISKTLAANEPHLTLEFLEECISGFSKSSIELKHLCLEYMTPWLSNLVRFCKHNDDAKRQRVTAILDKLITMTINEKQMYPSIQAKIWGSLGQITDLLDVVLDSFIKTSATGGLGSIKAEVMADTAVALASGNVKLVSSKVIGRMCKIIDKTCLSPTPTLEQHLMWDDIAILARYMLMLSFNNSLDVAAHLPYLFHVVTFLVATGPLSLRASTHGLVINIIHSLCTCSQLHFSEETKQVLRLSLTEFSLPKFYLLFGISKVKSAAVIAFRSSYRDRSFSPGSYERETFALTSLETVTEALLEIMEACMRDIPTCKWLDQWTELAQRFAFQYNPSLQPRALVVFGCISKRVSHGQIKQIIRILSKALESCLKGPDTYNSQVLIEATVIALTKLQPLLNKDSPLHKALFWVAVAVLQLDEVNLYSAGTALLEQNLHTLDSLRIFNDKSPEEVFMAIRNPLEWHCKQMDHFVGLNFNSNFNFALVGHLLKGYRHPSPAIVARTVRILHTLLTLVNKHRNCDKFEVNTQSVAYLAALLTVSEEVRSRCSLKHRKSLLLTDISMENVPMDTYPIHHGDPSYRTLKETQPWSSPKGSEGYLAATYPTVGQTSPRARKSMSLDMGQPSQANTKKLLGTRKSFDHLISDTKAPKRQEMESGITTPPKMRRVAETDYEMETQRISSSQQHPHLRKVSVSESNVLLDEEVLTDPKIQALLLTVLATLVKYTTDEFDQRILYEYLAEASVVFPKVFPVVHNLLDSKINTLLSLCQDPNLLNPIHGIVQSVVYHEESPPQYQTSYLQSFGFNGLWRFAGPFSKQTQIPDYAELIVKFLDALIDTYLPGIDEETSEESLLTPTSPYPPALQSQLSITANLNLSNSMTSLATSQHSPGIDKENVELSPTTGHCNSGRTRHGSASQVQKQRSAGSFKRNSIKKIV
Sequence of UniProt O60829 (O60829 whole entry, looked up): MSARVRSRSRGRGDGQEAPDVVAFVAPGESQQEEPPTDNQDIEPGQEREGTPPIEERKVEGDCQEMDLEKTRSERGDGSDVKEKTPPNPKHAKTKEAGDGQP
Sequence of UniProt Q9HD67 (Q9HD67 whole entry, looked up): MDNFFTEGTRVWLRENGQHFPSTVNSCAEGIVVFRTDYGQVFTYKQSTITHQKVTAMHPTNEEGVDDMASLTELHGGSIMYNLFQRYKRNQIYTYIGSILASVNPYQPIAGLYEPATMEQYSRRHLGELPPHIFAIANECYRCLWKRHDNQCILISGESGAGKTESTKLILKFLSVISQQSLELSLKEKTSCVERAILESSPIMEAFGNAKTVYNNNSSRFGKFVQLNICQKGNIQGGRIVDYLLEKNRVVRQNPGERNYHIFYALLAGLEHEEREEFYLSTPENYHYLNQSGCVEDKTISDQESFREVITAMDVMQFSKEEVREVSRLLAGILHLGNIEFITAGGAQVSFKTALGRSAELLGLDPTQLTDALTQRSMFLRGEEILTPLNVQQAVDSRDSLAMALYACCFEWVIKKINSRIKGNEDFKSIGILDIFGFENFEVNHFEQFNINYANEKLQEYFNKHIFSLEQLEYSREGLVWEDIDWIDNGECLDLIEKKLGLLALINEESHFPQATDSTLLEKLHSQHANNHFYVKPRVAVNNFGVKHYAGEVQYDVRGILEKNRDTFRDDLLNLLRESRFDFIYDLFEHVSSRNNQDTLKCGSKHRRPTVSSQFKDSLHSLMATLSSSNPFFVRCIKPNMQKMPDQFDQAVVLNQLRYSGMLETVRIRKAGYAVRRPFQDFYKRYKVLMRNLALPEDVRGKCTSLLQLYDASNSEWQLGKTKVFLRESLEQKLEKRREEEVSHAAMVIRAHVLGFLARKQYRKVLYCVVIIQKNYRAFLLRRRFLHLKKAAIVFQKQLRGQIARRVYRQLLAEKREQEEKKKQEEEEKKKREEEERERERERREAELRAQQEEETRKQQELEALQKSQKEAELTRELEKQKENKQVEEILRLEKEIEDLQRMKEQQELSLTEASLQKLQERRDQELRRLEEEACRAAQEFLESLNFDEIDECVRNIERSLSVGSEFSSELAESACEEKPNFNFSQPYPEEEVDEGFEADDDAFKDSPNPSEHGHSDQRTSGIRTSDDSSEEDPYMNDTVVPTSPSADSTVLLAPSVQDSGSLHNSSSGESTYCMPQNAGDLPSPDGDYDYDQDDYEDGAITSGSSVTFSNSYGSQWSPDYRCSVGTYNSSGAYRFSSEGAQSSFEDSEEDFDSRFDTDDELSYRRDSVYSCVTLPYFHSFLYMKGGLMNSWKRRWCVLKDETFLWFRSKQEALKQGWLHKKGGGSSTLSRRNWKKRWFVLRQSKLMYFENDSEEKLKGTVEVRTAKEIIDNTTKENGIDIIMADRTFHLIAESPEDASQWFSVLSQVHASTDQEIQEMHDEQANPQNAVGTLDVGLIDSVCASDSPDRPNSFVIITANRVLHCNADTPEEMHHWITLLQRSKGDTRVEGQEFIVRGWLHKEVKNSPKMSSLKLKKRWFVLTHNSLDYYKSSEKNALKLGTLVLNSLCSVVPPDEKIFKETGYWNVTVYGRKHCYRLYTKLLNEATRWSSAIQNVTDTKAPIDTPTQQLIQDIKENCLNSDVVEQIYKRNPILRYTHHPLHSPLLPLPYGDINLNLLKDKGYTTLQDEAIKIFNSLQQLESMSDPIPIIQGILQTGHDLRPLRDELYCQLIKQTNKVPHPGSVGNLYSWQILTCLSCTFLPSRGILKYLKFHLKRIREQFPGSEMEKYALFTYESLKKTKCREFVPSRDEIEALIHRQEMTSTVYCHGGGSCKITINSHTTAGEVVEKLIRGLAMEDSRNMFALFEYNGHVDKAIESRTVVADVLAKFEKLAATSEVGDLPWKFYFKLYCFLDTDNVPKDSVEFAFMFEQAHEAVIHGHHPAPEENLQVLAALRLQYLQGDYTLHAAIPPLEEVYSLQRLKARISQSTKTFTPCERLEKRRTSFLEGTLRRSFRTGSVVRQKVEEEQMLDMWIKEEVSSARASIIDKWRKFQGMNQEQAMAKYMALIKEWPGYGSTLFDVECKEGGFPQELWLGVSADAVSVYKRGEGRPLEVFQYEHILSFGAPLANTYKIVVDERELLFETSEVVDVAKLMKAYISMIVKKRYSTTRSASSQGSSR
Sequence of UniProt P03928 (P03928 whole entry, looked up): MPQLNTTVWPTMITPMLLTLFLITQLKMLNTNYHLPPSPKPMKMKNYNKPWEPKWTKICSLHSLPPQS

NAA16 (UniProt Q6N069) was tested, and the log2 fold change (vemurafenib) was 0.902 (active), the log2 fold change [1] was -0.048 (inactive) and the log2 fold change (barasertib) was 0.246 (inactive). The log2 fold change [2] was -0.049 (inactive), the log2 fold change (volasertib) was -0.078 (inactive) and the log2 fold change [3] was 0.057 (inactive). The log2 fold change (saracatinib) was -0.012 (inactive).

With NRIP1 (UniProt P48552) the log2 fold change [1] was 0.024 (inactive), the log2 fold change (barasertib) was 0.076 (inactive) and the log2 fold change (volasertib) was -0.055 (inactive). The log2 fold change [3] was -0.124 (inactive), the log2 fold change [4] was -0.651 (active) and the log2 fold change [5] was 0.17 (inactive). For the same target, the log2 fold change (saracatinib) was -0.071 (inactive) and the log2 fold change (sotrastaurin) was -0.074 (inactive).

In the case of MUC5AC (UniProt P98088), the log2 fold change [3] is reported as 0 (inactive).

In the case of NUDT6 (UniProt P53370), the log2 fold change (vemurafenib) is reported as 0.022 (inactive), the log2 fold change [2] is reported as 0.091 (inactive) and the log2 fold change [3] is reported as -0.085 (inactive). For the same target, the log2 fold change (saracatinib) was 0.05 (inactive) and the log2 fold change (sotrastaurin) was -0.033 (inactive).

NR2F2 (UniProt P24468) was tested, and the log2 fold change [1] was -0.081 (inactive), the log2 fold change (barasertib) was 0.01 (inactive) and the log2 fold change (volasertib) was -0.146 (inactive). For the same target, the log2 fold change [3] was -0.028 (inactive), the log2 fold change [4] was 0.005 (inactive) and the log2 fold change [5] was -0.216 (inactive). The log2 fold change (saracatinib) was 0.014 (inactive) and the log2 fold change (sotrastaurin) was 0.013 (inactive).

For MYO1D (UniProt O94832), the log2 fold change (vemurafenib) was 0.073 (inactive), the log2 fold change [1] was 0.018 (inactive) and the log2 fold change (barasertib) was 0.05 (inactive). For the same target, the log2 fold change [2] was 0.006 (inactive), the log2 fold change (volasertib) was -0.003 (inactive) and the log2 fold change [3] was -0.002 (inactive). For the same target, the log2 fold change [4] was -0.05 (inactive), the log2 fold change [5] was -0.035 (inactive) and the log2 fold change (saracatinib) was -0.001 (inactive). The log2 fold change (sotrastaurin) was 0.041 (inactive).

For NUDT5 (UniProt C9JYY9), the log2 fold change [2] was 0.036 (inactive).

With PARD3B (UniProt Q8TEW8) the log2 fold change [4] was 1.46 (inactive), the log2 fold change [5] was -0.046 (inactive) and the log2 fold change (saracatinib) was -0.002 (inactive).

In the case of NPLOC4 (UniProt I3L3I1), the log2 fold change (barasertib) is reported as 0.125 (inactive), the log2 fold change [2] is reported as 0.104 (inactive) and the log2 fold change (saracatinib) is reported as 0.152 (inactive). The log2 fold change (sotrastaurin) was -0.108 (inactive).

With MTHFD1 (UniProt V9GZ32) the log2 fold change [1] was 0.008 (inactive) and the log2 fold change (volasertib) was -0.145 (inactive).

MXRA7 (UniProt P84157) was tested, and the log2 fold change (vemurafenib) was -0.134 (inactive), the log2 fold change [1] was 0.094 (inactive) and the log2 fold change [2] was -0.006 (inactive). The log2 fold change (volasertib) was 0.054 (inactive), the log2 fold change [3] was 0.049 (inactive) and the log2 fold change [4] was -0.182 (inactive). For the same target, the log2 fold change [5] was 0.167 (inactive), the log2 fold change (saracatinib) was 0.02 (inactive) and the log2 fold change (sotrastaurin) was -0.064 (inactive).

With NF1 (UniProt P21359) the log2 fold change (vemurafenib) was 0.019 (inactive), the log2 fold change [1] was 0.024 (inactive) and the log2 fold change (barasertib) was 0.029 (inactive). For the same target, the log2 fold change [2] was -0.044 (inactive), the log2 fold change (volasertib) was -0.048 (inactive) and the log2 fold change [3] was 0.031 (inactive). For the same target, the log2 fold change [4] was -0.035 (inactive), the log2 fold change [5] was -0.041 (inactive) and the log2 fold change (saracatinib) was 0.001 (inactive). The log2 fold change (sotrastaurin) was -0.029 (inactive).

In the case of MYH6 (UniProt P13533), the log2 fold change [1] is reported as -0.081 (inactive), the log2 fold change (barasertib) is reported as 0.006 (inactive) and the log2 fold change [2] is reported as 0.215 (inactive). For the same target, the log2 fold change (volasertib) was 0.084 (inactive), the log2 fold change [3] was -0.137 (inactive) and the log2 fold change (sotrastaurin) was -0.017 (inactive).

With NTMT1 (UniProt S4R338) the log2 fold change [1] was 0.043 (inactive) and the log2 fold change (volasertib) was -0.002 (inactive).

For PAGE4 (UniProt O60829), the log2 fold change [1] was 0.015 (inactive), the log2 fold change (barasertib) was 0.108 (inactive) and the log2 fold change [2] was 0.039 (inactive). The log2 fold change (volasertib) was 0.002 (inactive), the log2 fold change [3] was -0.042 (inactive) and the log2 fold change [4] was 0.476 (inactive). The log2 fold change [5] was -0.158 (inactive), the log2 fold change (saracatinib) was 0.046 (inactive) and the log2 fold change (sotrastaurin) was 0.092 (inactive).

For ORC1 (UniProt Q13415), the log2 fold change [2] was 0.185 (inactive).

MSH3 (UniProt P20585) was tested, and the log2 fold change (vemurafenib) was -0.004 (inactive), the log2 fold change [1] was 0.048 (inactive) and the log2 fold change (barasertib) was -0.001 (inactive). The log2 fold change [2] was 0.036 (inactive), the log2 fold change (volasertib) was -0.031 (inactive) and the log2 fold change [3] was -0.034 (inactive). For the same target, the log2 fold change [4] was -0.025 (inactive), the log2 fold change [5] was 0.031 (inactive) and the log2 fold change (saracatinib) was 0.038 (inactive). The log2 fold change (sotrastaurin) was 0.039 (inactive).

With MYO10 (UniProt Q9HD67) the log2 fold change (vemurafenib) was 0.483 (inactive), the log2 fold change (barasertib) was 0.171 (inactive) and the log2 fold change [3] was -0.185 (inactive). The log2 fold change [4] was 1.26 (active), the log2 fold change [5] was -0.381 (inactive) and the log2 fold change (sotrastaurin) was -0.287 (inactive).

With MT-ATP8 (UniProt P03928) the log2 fold change (vemurafenib) was 0.033 (inactive), the log2 fold change [1] was -0.036 (inactive) and the log2 fold change (barasertib) was 0.057 (inactive). For the same target, the log2 fold change [2] was 0.063 (inactive), the log2 fold change (volasertib) was 0.015 (inactive) and the log2 fold change [3] was 0.128 (inactive). The log2 fold change [4] was 0.711 (active), the log2 fold change [5] was -0.144 (inactive) and the log2 fold change (sotrastaurin) was -0.084 (inactive).

NFAT5 isoform 4 (UniProt O94916) was tested, and the log2 fold change (barasertib) was -0.039 (inactive) and the log2 fold change (sotrastaurin) was 0 (inactive).

NUB1 (UniProt Q9Y5A7) was tested, and the log2 fold change (vemurafenib) was -0.007 (inactive), the log2 fold change [1] was 0.011 (inactive) and the log2 fold change (barasertib) was 0.028 (inactive). For the same target, the log2 fold change [2] was -0.052 (inactive), the log2 fold change (volasertib) was -0.056 (inactive) and the log2 fold change [3] was 0 (inactive). For the same target, the log2 fold change [4] was 0.008 (inactive), the log2 fold change [5] was -0.048 (inactive) and the log2 fold change (saracatinib) was -0.009 (inactive). For the same target, the log2 fold change (sotrastaurin) was 0.021 (inactive).

With MT-ND1 (UniProt P03886) the log2 fold change (vemurafenib) was -0.074 (inactive), the log2 fold change [1] was 0.012 (inactive) and the log2 fold change (barasertib) was 0.056 (inactive). The log2 fold change [2] was -0.068 (inactive), the log2 fold change (volasertib) was -0.04 (inactive) and the log2 fold change [3] was -0.096 (inactive). For the same target, the log2 fold change [4] was -0.355 (inactive), the log2 fold change [5] was 0.066 (inactive) and the log2 fold change (saracatinib) was 0.075 (inactive). For the same target, the log2 fold change (sotrastaurin) was 0.038 (inactive).

In the case of MYLK (UniProt Q15746), the log2 fold change (vemurafenib) is reported as -0.254 (inactive), the log2 fold change [1] is reported as -0.022 (inactive) and the log2 fold change (barasertib) is reported as -0.097 (inactive). The log2 fold change [2] was -0.675 (active), the log2 fold change (volasertib) was -0.053 (inactive) and the log2 fold change [4] was -0.169 (inactive). The log2 fold change [5] was 0.014 (inactive) and the log2 fold change (sotrastaurin) was -0.084 (inactive).
